The list is not random: actives were taken first. Their share in the collection is about 10%.
p97 ATPase inh: human p97 ATPase inhibition | P55072 | recombinant p97 ATPase, Kinase-Glo ATP luminescence, 3 h | inhibition, % at 8 µM | 0.42% of 220,000 active | AID 1481; in the data active = inhibition above about 15%;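 also: 0% = DMSO vehicle and 100% = wells lacking enzyme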
HCT116 bCat-KO: beta-catenin-lacking colon tumor cell growth suppression. HCT116 beta-catenin knockout viability, CellTiter-Glo, 60 h; active compounds read low. viability, % at 10 µM. 1.5% of 140,000 active. AID 818;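 active = viability at or under a set limit, the compound median less 4 SD, cut at about 6% in these data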;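 also: 0% = Hyamine 1622 control at 20 µM and 100% = untreated cell control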
Lmaj promast: Leishmania major promastigote growth inhibition; Leishmania major promastigotes, resazurin fluorescence viability; inhibition, % at 10 µM; 9% of 200,000 active; in the data active = inhibition above about 50%;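 also: promastigotes grown with compound for 44 hours at 28 °C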
ROMK primary: modulators of human ROMK potassium channel; P48048; Tet-inducible ROMK, thallium flux fluorescence; actives lie on both sides; B-score at 10 µM; 2% of 130,000 active;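 active = signal ratio slope over the read window, or its plate-corrected B-score, at least 3 SD from the plate mean, either direction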;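 also: B-score of the F/F0 ratio slope over 7 to 12 s after thallium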
Target sequence (P48048 whole entry, looked up): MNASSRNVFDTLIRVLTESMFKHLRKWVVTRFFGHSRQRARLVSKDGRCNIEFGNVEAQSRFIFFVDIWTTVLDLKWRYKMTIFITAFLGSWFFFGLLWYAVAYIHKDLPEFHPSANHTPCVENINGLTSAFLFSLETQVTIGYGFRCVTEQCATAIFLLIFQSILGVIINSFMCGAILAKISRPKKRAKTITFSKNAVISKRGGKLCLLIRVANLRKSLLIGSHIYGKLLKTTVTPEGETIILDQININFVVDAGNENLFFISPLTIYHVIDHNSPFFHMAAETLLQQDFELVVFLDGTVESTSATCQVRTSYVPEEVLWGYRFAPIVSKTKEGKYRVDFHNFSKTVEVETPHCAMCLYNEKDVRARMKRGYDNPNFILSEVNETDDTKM
PTEN del growth: PTEN-deleted cell growth suppression; HCT116 PTEN-null viability, CellTiter-Glo, 60 h; active compounds read low; viability, % at 10 µM; 1.2% of 140,000 active;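 active = viability at or below a set limit, 4 SD under the median of all tested compounds, cut at about 3.7% in these data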;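 also: PTEN knockout HCT116 line with beta catenin targeted HCT116 as companion control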
INS promoter inh: TRM-6 insulin promoter activity inhibition | AID 1273 | 0.9% of 130,000 active | TRM-6 cells (human fetal islet line), insulin promoter-eGFP reporter, imaging; reporter expression induced with tamoxifen | inhibition, % at 2 µM;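 active = inhibition above the mean plus 3 SD, with well images judged a real hit on visual review, cut at about 60% in these data, passing the limit was not always enough; inconclusive = inhibition over the cutoff but images rejected on review; inactive = inhibition not above the cutoff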
* hit, by the source's call; i = inactive; u = inconclusive; x = not tested or not shown.

SMILES	p97 ATPase inh	HCT116 bCat-KO	Lmaj promast	ROMK primary	PTEN del growth	INS promoter inh
CCOC(=O)N1CCN(CC(O)COCc2cc(OC)c(OC)c(OC)c2)CC1 (centres undefined)	-1	78	7	0.51	92	14
O=C(NCCCn1ccnc1)c1ccc(Cl)c(S(=O)(=O)N2CCOCC2)c1	0	90	4	-0.0022	94	0
CCN(C(=O)COC(=O)c1cc(-c2ccc3cc(OC)ccc3c2)nc2ccccc12)C1CCS(=O)(=O)C1 (centres undefined)	1	86	98*	-0.019	69	24
O=C(Oc1c(CN2CCOCC2)cc(Cl)c2cccnc12)c1ccccc1Cl	-1	x	100*	x	x	x
Cc1ccc(OCCCCN2CCC(C)CC2)c(Br)c1	3	49	100*	-2.3	57	-27
COC(=O)CSc1ncccc1-c1nc2ccccc2[nH]1	-2	83	-1	x	99	39
O=C(c1ccco1)N1CCN(c2c([N+](=O)[O-])nn(-c3cccc(Cl)c3)[n+]2[O-])CC1	0	x	30	-0.74	x	47
C/C(=N/NC(=O)c1cccc(N2CCCC2=O)c1)c1ccncc1	1	x	-4	0.45	x	x
CCc1ccccc1NC(=O)C1C(c2ccccc2)C1(Cl)Cl (centres undefined)	2	83	50*	x	78	36
CC(=O)c1cnc2c(C(=O)O)cnn2c1C	1	94	-7	x	93	17
O=C(COc1cccnc1[N+](=O)[O-])Nc1ccc2c(c1)OC(F)(F)O2	2	93	-4	-0.025	103	-27
CCN1CCc2nc3ccccc3c(C(=O)Nc3ccc(NC(C)=O)cc3)c2C1	-1	x	x	x	x	x
CC(C)OC(=O)CC1C(=O)NCCN1C(=S)NC(=O)c1cccs1 (centres undefined)	3	x	9	-0.036	x	x
Cc1ccc(S(=O)(=O)Nc2ccc(C(OC(=O)c3ccccc3[N+](=O)[O-])(C(F)(F)F)C(F)(F)F)cc2)cc1	7	63	100*	x	42	9
COc1cc([N+](=O)[O-])ccc1NC(=O)CSc1nccn1C	2	x	9	-0.6	x	-18
COc1ccccc1/C=C1\CCCC2=C1Nc1nnnn1C2c1ccccc1OC (centres undefined)	3	4.0*	79*	-0.069	1.7*	u
COc1ccc(/C=C/C(=O)NC(=S)N2CCSCC2)cc1	-8	x	-4	-0.027	x	-57
CC1CC(C)(C)Nc2ccc(N=O)cc21 (centres undefined)	3	x	100*	0.24	x	-158
O=C(NC(N1CCOCC1)C(Cl)(Cl)Cl)c1ccccc1Cl (centres undefined)	6	x	1	1.2	x	x
Cc1cc(C)n(-c2n[nH]c(C)c2[N+](=O)[O-])n1	12	x	1	-0.042	x	x
CCOC(=O)N1CCN(C(=O)c2cn(CC)c3cc(N4CCN(C)CC4)c(F)cc3c2=O)CC1	4	91	-7	0.08	85	-7
COc1ccc(N=N/C(=C\O)C(=O)c2cccs2)cc1	2	x	69*	-0.39	x	0
COc1ccc(NS(=O)(=O)c2ccc(NC(=O)c3ccc(CN4CCOCC4)cc3)cc2)cc1	4	x	13	-0.68	x	13
Cc1ccc(S(=O)(=O)Oc2cccc(/C=N/n3cnnc3)c2)cc1	5	15	67*	-1.3	18	34
O=C(CN1CCN(CCO)CC1)Nc1ccccc1	0	102	-9	-0.61	92	38
SMILES	p97 ATPase inh	HCT116 bCat-KO	Lmaj promast	ROMK primary	PTEN del growth	INS promoter inh
COc1ccc2cc3cc(C(=O)NCCN4CCc5ccccc5C4)sc3nc2c1	2	80	50*	-0.76	83	7
CCOC(=O)C1(Cc2cccc(OC)c2)CCN(C/C=C/c2ccccc2)CC1	-7	x	80*	-1.2	x	x
C=CCc1ccc(OCC(O)CN2CCCCC2)c(OC)c1 (centres undefined)	3	106	78*	x	108	-117
COC(=O)c1cc(S(=O)(=O)C(C)C)c(S(C)=O)s1 (centres undefined)	5	x	x	x	x	x
COc1cc(/C=C(/C(=O)c2cccs2)c2nc3ccccc3[nH]2)cc(OC)c1O	3	5.2*	100*	x	2.5*	-140
CN1/C(=C\C(=O)c2cncc(Br)c2)C(C)(C)c2ccccc21	-1	13	91*	-0.023	16	-50
Cc1ccc2nc(NC(=O)CNS(=O)(=O)c3ccc(Br)s3)sc2c1	0	92	0	x	91	x
Cc1ccc(C(=O)Oc2ccc(Cl)c3cccnc23)cc1[N+](=O)[O-]	0	4.5*	98*	x	10	-53
CCOC(=O)C1(Cc2ccccc2)CCCN(C2CCN(C(C)=O)CC2)C1 (centres undefined)	-6	x	79*	x	x	x
CC(C)N=C(NS(=O)(=O)NC(=O)c1ccccc1)c1ccccc1	-3	x	1	0.73	x	x
O=[N+]([O-])c1cc(CN2CCN(c3cccc(C(F)(F)F)c3)CC2)c2cccnc2c1O	4	x	99*	0.82	x	i
CN(c1nc(-c2ccc(Br)cc2)cs1)C1CCS(=O)(=O)C1 (centres undefined)	-1	x	-6	-0.22	x	-73
CCCOC(=O)c1ccc(-c2ccc(C=O)o2)cc1	1	99	44	0.013	99	41
O=C(N/N=C/c1ccc([N+](=O)[O-])o1)c1cn(-c2ccccc2)nc1-c1ccc(Cl)cc1	1	x	76*	0.83	x	x
COc1cccc(NC(=O)c2ccc(NC(=O)C3CC(=O)OC34CCCCC4)cc2)c1 (centres undefined)	-1	x	5	-1.6	x	x
Cc1ccsc1CN(C)Cc1nc(C2CC2)no1	0	x	-7	-0.025	x	x
COc1ccc(Cn2ccnc2)cc1Br	0	96	71*	0.39	102	7
COC(=O)c1cccc(Nc2ncnc3ccc(C)cc23)c1	3	98	51*	0.067	77	29
COc1cccc(NC(=S)N(CCCN2CCCC2)Cc2ccco2)c1	6	x	44	-0.57	x	-20
CC(=O)N1CCCc2cc(S(=O)(=O)N3CCc4ccccc4C3)ccc21	1	100	98*	-1.4	77	-8
Cc1[nH]c2ccccc2c1SCCNC(=O)c1ccc(S(=O)(=O)N2CCCC2)cc1	4	63	99*	-1.8	72	7
Cc1ccc(C(C)C)c(OCCNS(C)(=O)=O)c1	10	104	-2	x	95	u
COCCn1c(-c2ccc(Cl)cc2)nc2oc3cc(OC)ccc3c(=O)c2c1=O	1	x	x	x	x	x
O=C(Nc1ccc(F)cc1)NC1CCN(Cc2ccccc2)CC1	1	x	55*	x	x	x
O=C(/C=C/c1cn(CC(O)CN2CCCCC2)c2ccccc12)c1cccs1 (centres undefined)	5	2.7*	99*	x	5	x
SMILES	p97 ATPase inh	HCT116 bCat-KO	Lmaj promast	ROMK primary	PTEN del growth	INS promoter inh
O=C(CC1CS(=O)(=O)CC1CC(=O)Nc1ccc2c(c1)OCCO2)Nc1ccc2c(c1)OCCO2 (centres undefined)	2	x	-7	x	x	x
CCN(CC)S(=O)(=O)c1ccc(C(=O)OCC(=O)Nc2ccc(-c3nc4ccc(C)cc4s3)cc2)cc1	7	58	58*	-0.18	63	9
O=C(c1ccc(F)cc1)C(CCCCCC(CN1CCOCC1)C(=O)c1ccc(F)cc1)CN1CCOCC1 (centres undefined)	-9	43	99*	x	36	-3
C/C(=N\NC(=O)CN(c1ccccc1Br)S(C)(=O)=O)c1cccs1	3	x	1	0.084	x	5
COc1cc(S(=O)(=O)Nc2ccc(C)cc2)ccc1N=Cc1c(C)[nH]n(-c2ccccc2)c1=O	-1	86	1	0.74	91	72*
Cc1ccc(S(=O)(=O)C2C(=O)N(C)C3(C)CC2c2ccccc2O3)cc1C (centres undefined)	4	89	10	x	102	x
COc1ccccc1OCCCCCCN1CCOCC1	-2	x	89*	-0.55	x	-11

Source: PubChem BioAssay
